{"source": "ChEMBL document CHEMBL4513216", "about": "“Probing the Open Global Health Chemical Diversity Library for Multistage-Active Starting Points for Next-Generation Antimalarials” (ACS Infect Dis, 2020)", "note": "The campaign covered roughly 65,000 compounds. About 2,100 (3.2%) showed an effect of 50% or more. The median lay at about -52%. Many of the other results were omitted from the sample, so strong results are more common in it than they were.", "data": [{"test_system": "Plasmodium falciparum", "experiment": "Screen against P. falciparum Asexual Blood Stage (ABS), at 5uM", "type": "functional, Dd2", "conditions": "tested at 5 uM", "units": {"INHIBITION": "%"}, "values": [{"smiles": "CS(=O)(=O)N1CC[C@H]2O[C@H](C(=O)NCCc3ccccn3)CC[C@H]21", "INHIBITION": -48.2}, {"smiles": "CNC(=O)c1cccnc1N1CCC(Oc2ccc(F)cc2)CC1", "INHIBITION": -88.2}, {"smiles": "COc1ccc(-n2cccn2)c(CN2CCC(O)(CO)CC2)c1", "INHIBITION": -36}, {"smiles": "CC(C)(C)OC(=O)N1CCCN(Cc2ccon2)c2ccccc21", "INHIBITION": 84.5}, {"smiles": "Cc1ccc(-c2noc(CN3CCOC(Cn4cccn4)C3)n2)cc1", "note": "(configuration not stated)", "INHIBITION": -105}, {"smiles": "Cc1ccc2cccc(S(=O)(=O)N(C)CC3CCN(C)CC3)c2n1", "INHIBITION": 58.6}, {"smiles": "CCCS(=O)(=O)N1CCC2(CC1)CN(C(=O)N(C)C)c1ccccc12", "INHIBITION": -7.36}, {"smiles": "CNCC(=O)N1CCCC1c1cncc(Oc2ccc(F)cc2)n1", "note": "(configuration not stated)", "INHIBITION": 69.8}, {"smiles": "CN(Cc1ccc2c(c1)OCCO2)Cc1nnnn1-c1ccccc1", "INHIBITION": -39.1}, {"smiles": "CN(C)S(=O)(=O)N(C)C(c1cccc(F)c1)c1ccccn1", "note": "(configuration not stated)", "INHIBITION": -27.6}, {"smiles": "Cc1ncc(CN(C)Cc2nc3cc(Cl)ccc3n2C)s1", "INHIBITION": -54.3}, {"smiles": "CN(Cc1n[nH]c2c1CCC2)c1nc(C2CCCC2)nc2c1CNC2", "INHIBITION": 2.51}, {"smiles": "CCNc1nc2c(s1)C(=O)CN(C(=O)NCc1ccccc1)C2", "INHIBITION": -146}, {"smiles": "CCc1nc(CC(=O)N2CCn3c(nnc3C(F)(F)F)C2)cs1", "INHIBITION": -206}, {"smiles": "O=C(c1cocn1)N1C[C@@H]2CN(Cc3ccco3)CCO[C@@H]2C1", "INHIBITION": -6.8}, {"smiles": "COCC(=O)N1CCCn2c(CN3CCCC3)nnc2C1", "INHIBITION": -108}, {"smiles": "CN(Cc1cccnc1)C1CC2(CCN(Cc3ccccn3)CC2)C1", "INHIBITION": 10.3}, {"smiles": "O=C(Nc1cccc(C2SCCS2)c1)C1CCCN1c1nccs1", "note": "(configuration not stated)", "INHIBITION": 36.7}, {"smiles": "CS(=O)(=O)C1CCN(S(=O)(=O)Cc2cccc(F)c2)CC1", "INHIBITION": -89.8}, {"smiles": "O=C(NCC(c1cccs1)N1CCOCC1)c1ccc(F)cc1Cl", "note": "(configuration not stated)", "INHIBITION": -46.5}, {"smiles": "Cn1ccnc1SCCNC1CCN(c2ncccn2)CC1", "INHIBITION": -11.4}, {"smiles": "CC(C)c1ccc(CN2CCC(CNS(=O)(=O)C3CC3)C2)cc1", "note": "(configuration not stated)", "INHIBITION": 59.4}, {"smiles": "CC(C)Nc1nc(N2CCCC2)nc2c1CN(C(C)C)CC2", "INHIBITION": 66.8}, {"smiles": "N#CCCN(C(=O)CN1CCCC1Cc1ccccc1)c1ccccc1", "note": "(configuration not stated)", "INHIBITION": 22.1}, {"smiles": "Cc1ocnc1C(=O)N1CCCC1c1ccc(C(=O)N2CCSCC2)s1", "note": "(configuration not stated)", "INHIBITION": -154}, {"smiles": "CC(C)CS(=O)(=O)N1CCC2(CN(c3cccc(F)c3)C(=O)CN2C)C1", "note": "(configuration not stated)", "INHIBITION": -101}, {"smiles": "Cc1c(NC(=O)N(C)CCO)cccc1OC1CCCC1", "INHIBITION": -65.2}, {"smiles": "Cc1n[nH]c(C)c1-c1cc(-c2ccc[nH]2)nc(N)c1C#N", "INHIBITION": -185}, {"smiles": "c1ccc(OC2CCCC2)c(CNC2CCc3ncnn3C2)c1", "note": "(configuration not stated)", "INHIBITION": 20.5}, {"smiles": "CC(CNC1CCN(Cc2ccncc2)CC1)c1ccc(F)cc1F", "note": "(configuration not stated)", "INHIBITION": 70}, {"smiles": "Cc1n[nH]cc1CNCc1cccc(OCC(F)(F)F)c1", "INHIBITION": 57.9}, {"smiles": "O=C(Cc1ccon1)N1CCN(c2ccc(F)cc2Cl)CC1", "INHIBITION": -28.3}, {"smiles": "Cc1cc(N(C)C)nc(N(C)Cc2csc(C)n2)n1", "INHIBITION": 51.4}, {"smiles": "Fc1cccc(Cl)c1Cn1ncnc1CSCCN1CCCC1", "INHIBITION": 61.7}, {"smiles": "CC(C)C[C@H](N)C(=O)N1CCSc2ccccc2C1", "INHIBITION": 48}, {"smiles": "COc1ccc(F)c(CN2CCCC(O)(CNCc3ncc[nH]3)C2=O)c1", "note": "(configuration not stated)", "INHIBITION": -93.5}, {"smiles": "O=C(NCc1cncc2c1CCN(C1CCOCC1)C2)c1ccco1", "INHIBITION": -81.7}]}]}
